Assay [1] is described as follows: qHTS assay to identify small molecule antagonists of the estrogen related receptor (ERR) signaling pathway from Tox21 library - cell viability counter screen (AID 1224834). Also: nearly all actives have a fitted effect of over 30% in size. Summed up: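 ERR reporter cells, 2,000 per well, rested 6 h, then exposed to compound in DMSO for 17.5 hours at 37 C. Viability read as fluorescence after 30 min with CellTiter-Fluor.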
Assay [2] deals with Luciferin 4-monooxygenase (Photinus pyralis) (UniProt P08659). Kind of assay: qHTS assay to identify small molecule inhibitors of firefly luciferase (AID 1224835). Also: nearly all actives have a fitted effect of over 25% in size. Also: potency is read from the fitted curve at half-maximal effect. Summed up: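 Inhibition of purified Photinus luciferase is measured by luminescence. Substrate levels (D-luciferin, ATP) sit at their KM values. Each compound is tested in a concentration series.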
Sequence of Luciferin 4-monooxygenase (Photinus pyralis) (P08659 whole entry, looked up): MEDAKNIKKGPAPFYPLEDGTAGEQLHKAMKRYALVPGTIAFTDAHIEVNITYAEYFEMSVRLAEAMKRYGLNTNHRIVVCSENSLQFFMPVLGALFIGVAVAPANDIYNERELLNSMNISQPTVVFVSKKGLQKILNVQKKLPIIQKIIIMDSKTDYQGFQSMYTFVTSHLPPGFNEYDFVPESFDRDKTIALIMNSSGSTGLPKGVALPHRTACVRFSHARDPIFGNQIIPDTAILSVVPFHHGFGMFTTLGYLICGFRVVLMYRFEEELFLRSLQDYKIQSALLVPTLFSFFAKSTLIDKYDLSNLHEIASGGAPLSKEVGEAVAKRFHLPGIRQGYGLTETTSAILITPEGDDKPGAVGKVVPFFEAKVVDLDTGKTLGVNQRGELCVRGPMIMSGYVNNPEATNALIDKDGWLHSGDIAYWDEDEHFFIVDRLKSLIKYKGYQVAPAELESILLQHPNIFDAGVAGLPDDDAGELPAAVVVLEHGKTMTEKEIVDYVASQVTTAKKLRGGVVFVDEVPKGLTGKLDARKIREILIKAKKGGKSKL
(In qHTS, concentration-response curves come from the screen itself.)

The nature of assay [3]: qHTS assay to identify small molecule agonists of the constitutive androstane receptor (CAR) signaling pathway - cell viability counter screen (AID 1224836). Also: series mostly up to about 92 µM; nearly all actives have a fitted effect of over 45% in size. Summed up:
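HepG2-CYP2B6-hCAR, 2500 cells/well, 4 h pre-incubation; cpd 15 conc + PK11195 0.75 uM final; 23 h, 37 C/5% CO2; CellTiter-Fluor, fluorescence.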

The nature of assay [4]: qHTS assay to identify small molecule antagonists of the constitutive androstane receptor (CAR) signaling pathway - cell viability counter screen (AID 1224837). Also: series mostly up to about 92 µM; nearly all actives have a fitted effect of over 45% in size. In a few lines:
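HepG2 cells stably carrying hCAR and CYP2B6-2.2kb reporter, stimulated with 50 nM CITCO and compounds at 15 concentrations for 23 h at 37 C. Viability measured by CellTiter-Fluor fluorescence.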

Assay [5] addresses Nuclear receptor subfamily 1 group I member 3 (Homo sapiens) (UniProt Q14994). Briefly: qHTS assay to identify small molecule antagonists of the constitutive androstane receptor (CAR) signaling pathway (AID 1224838). Also: nearly all actives have a fitted effect of over 40% in size. In a few lines:
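HepG2 cells stably carrying hCAR and a CYP2B6-2.2kb luciferase reporter, seeded 4 hrs before compound (15 concentrations). Stimulated with 50 nM CITCO for 24 hr at 37 C. ONE-Glo luminescence read after 30 min at room temperature.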

Assay [6] shares this target. Briefly: qHTS assay to identify small molecule agonists of the constitutive androstane receptor (CAR) signaling pathway (AID 1224839). Also: series mostly up to about 92 µM; nearly all actives have a fitted effect of over 15% in size. In a few lines:
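HepG2-CYP2B6-hCAR cells, 2500/well, 4 h pre-incubation; compounds 15 conc.; PK11195 0.75 uM final; 24 h, 37 C/5% CO2; ONE-Glo luciferase read.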

Assay [7] is described as follows: qHTS assay to identify small molecule antagonists of the estrogen related receptor signaling pathway with the pleiotropic PPARgamma coactivator (PGC) from Tox21 10K library - cell viability counter screen (AID 1224840; active = well fitted cell-killing curve with a large enough effect in the repeat runs, not every such curve was filed as active; also: nearly all actives have a fitted effect of over 40% in size). Summed up:
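PGC/ERR cells (2,000/well) plated 6 h, then compound-treated for 17.5 h at 37 C. Viability measured by CellTiter-Fluor fluorescence after 30 min at 37 C, multiplexed with the pathway assay.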

In assay [8] the target is Thyrotropin receptor (Homo sapiens) (UniProt P16473). Briefly: qHTS assay to identify small molecule agonists of the thyroid stimulating hormone receptor (TSHR) signaling pathway (AID 1224843; calls by dose curve; also: nearly all actives have a fitted effect of over 45% in size; also: potency is read from the fitted curve at half-maximal effect). In a few lines: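 HEK293 cells stably bearing the thyrotropin receptor were plated at 800 cells/well and challenged with compound (30 min, RT). Accumulated cAMP was quantified via cAMP-d2 competing for cryptate-tagged antibody.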
Sequence of Thyrotropin receptor (Homo sapiens) (P16473 whole entry, looked up): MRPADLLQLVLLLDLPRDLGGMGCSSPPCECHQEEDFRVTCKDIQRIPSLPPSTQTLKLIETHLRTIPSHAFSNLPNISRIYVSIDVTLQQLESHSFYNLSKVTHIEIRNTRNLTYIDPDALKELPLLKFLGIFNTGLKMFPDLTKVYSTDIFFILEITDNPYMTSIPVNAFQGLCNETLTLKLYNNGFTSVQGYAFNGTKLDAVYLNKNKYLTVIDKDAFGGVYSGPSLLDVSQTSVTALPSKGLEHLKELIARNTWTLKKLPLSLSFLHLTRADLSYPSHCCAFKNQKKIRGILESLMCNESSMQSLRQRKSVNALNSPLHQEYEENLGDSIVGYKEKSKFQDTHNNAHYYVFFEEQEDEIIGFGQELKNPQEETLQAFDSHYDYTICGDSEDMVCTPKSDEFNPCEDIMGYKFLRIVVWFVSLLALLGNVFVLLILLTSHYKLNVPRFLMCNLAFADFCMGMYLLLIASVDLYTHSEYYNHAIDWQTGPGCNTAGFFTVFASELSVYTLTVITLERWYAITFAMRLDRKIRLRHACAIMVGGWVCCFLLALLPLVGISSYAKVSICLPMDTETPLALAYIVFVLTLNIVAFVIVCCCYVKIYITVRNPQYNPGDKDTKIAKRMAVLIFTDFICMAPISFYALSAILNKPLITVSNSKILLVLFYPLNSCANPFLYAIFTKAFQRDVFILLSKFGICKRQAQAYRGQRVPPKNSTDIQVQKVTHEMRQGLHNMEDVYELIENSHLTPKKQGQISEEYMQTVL

A short description of assay [9]: qHTS assay to identify small molecule agonists of the hypoxia (HIF-1) signaling pathway - cell viability counter screen (AID 1224844; calls by dose curve; also: nearly all actives have a fitted effect of over 50% in size). Summed up:
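HRE-bla ME-180 cells, 2,000/well in 0.5% dialyzed FBS medium, treated 17 h at 37C with compounds. Viability read in the same wells as the bla reporter, by CellTiter-Glo luminescence after 30 min at room temperature.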

Assay [10] is described as follows: qHTS assay to identify small molecule agonists of H2AX (AID 1224845; active = well fitted activation curve with a large enough effect in the signal ratio in the repeat runs, not every such curve was filed as active; the % refers to the signal ratio). In a few lines:
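Phospho-H2AX Ser139 measured by HTRF (ex 320 nm; em 665 and 620 nm) after 24 hr antibody incubation. Compounds, 15 concentrations, 0.76% DMSO, were applied to CHO-K1 cells for 3hr at 37C before lysis.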

The nature of assay [11]: qHTS assay to identify small molecule agonists of H2AX - cell viability counter screen (AID 1224847; calls by dose curve;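 also: wild-type CHO-K1 cells; top concentration of the series differs between compounds; nearly all actives have a fitted effect of over 30% in size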). In a few lines:
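Cells plated first: CHO-K1, 1000 per well in 10% FBS medium, incubated overnight at 37C. Then 15-point compound titration added (final DMSO 0.76%) for 3 hr. Finally CellTiter-Glo added and luminescence read.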

The nature of assay [12]: qHTS RealTime-Glo MT Cell Viability Assay in HepG2 cells - 24 hour (AID 1224867). Also: nearly all actives have a fitted effect of over 50% in size. In a few lines:
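Viability was tracked continuously by NanoLuc luminescence from prosubstrate reduced by living HepG2 cells, at successive time points over 40 h of compound exposure. Cells with reagent were preincubated 5 h at 37 °C before compound addition.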

Assay [13] can be described thus: qHTS RealTime-Glo MT Cell Viability Assay in HEK293 cells - 32 hour (AID 1224868). Also: top concentration of the series differs between compounds; nearly all actives have a fitted effect of over 50% in size. Summed up:
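Viability tracked continuously by luminescence as live cells reduce a prosubstrate for NanoLuc; HEK293 cells preincubated 5 h, compound-treated at 37 C, and read at 0, 8, 16, 24, 32 and 40 h.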

Assay [14] in a line: A CellTox Green Cytotoxicity Assay to monitor cytotoxicity in HEK293 cells - 0 hour (AID 1224869). Also: nearly all actives have a fitted effect of over 50% in size. In a few lines:
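HEK293 cells, 600/well, were preincubated 5 hours and then exposed to compounds at 37 C for up to 40 hours. A cell-impermeant cyanine dye staining dead-cell DNA was read by fluorescence at 0, 8, 16, 24, 32 and 40 h time points.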

Assay [15] is described as follows: qHTS assay to identify small molecule agonists of the hypoxia (HIF-1) signaling pathway (AID 1224846; active = well fitted activation curve with a large enough effect in the signal ratio in the repeat runs, not every such curve was filed as active; the % refers to the signal ratio). In a few lines:
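HRE-bla ME-180 beta-lactamase reporter cells in medium with 0.5% dialyzed FBS, pre-incubated 5 h then exposed to compounds 17 h at 37C, 5% CO2; reporter induction read with CCF4-AM FRET substrate.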

SMILES strings stand for the structures. Values without a mark were called inactive. Inconclusive results are not listed. The source made the active and inactive calls. Unless noted, calls follow the shape of the dose curve; as a rule, active = well fitted curve in the direction sought with a large enough effect in the repeat runs; inconclusive = weak or mixed curves; inactive = no such curve, though single readings can be large; an effect the other way counts as inactive or inconclusive.

Sequence of Nuclear receptor subfamily 1 group I member 3 (Homo sapiens) (Q14994 whole entry, looked up): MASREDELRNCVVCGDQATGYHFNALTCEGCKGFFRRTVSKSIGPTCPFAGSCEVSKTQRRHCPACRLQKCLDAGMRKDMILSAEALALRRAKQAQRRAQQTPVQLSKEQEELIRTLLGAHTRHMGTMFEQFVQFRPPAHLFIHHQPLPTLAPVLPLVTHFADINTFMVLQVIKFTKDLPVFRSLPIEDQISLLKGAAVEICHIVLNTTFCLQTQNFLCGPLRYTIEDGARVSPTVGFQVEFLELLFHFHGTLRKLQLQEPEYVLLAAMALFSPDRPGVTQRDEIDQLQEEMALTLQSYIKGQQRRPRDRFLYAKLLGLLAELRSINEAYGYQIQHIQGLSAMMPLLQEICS

Regarding `CC(=O)C(C)=O`, the Potency entry in assay [1], in [2], in [3], in assay [4], in [5] and in assay [6] was “inactive” in each case. For the same compound, the Potency entry in assay [7], in [8], in assay [9], in assay [10], in assay [11] and in assay [12] was “inactive” each time. The Potency result in assay [13] and in assay [14] was “inactive” throughout.
With `CC(C)(O)c1coc(S(=O)(=O)NC(=O)Nc2c3c(cc4c2CCC4)CCC3)c1`, the Potency result in assay [1], in [2], in [3], in assay [4], in assay [5] and in assay [6] was “inactive” each time. Besides, the Potency entry in assay [7], in assay [8], in assay [9], in assay [10], in [11] and in assay [12] was “inactive” each time. The Potency result in assay [13] and in assay [14] was “inactive” in each case. Further, the call in assay [15] was inactive.
As for `CCN(CC)CCOC(=O)C(c1ccccc1)c1ccccc1`, the Potency entry in [1], in assay [2], in [3], in [4], in [5] and in assay [6] was “inactive” each time. In addition, the Potency entry in assay [7], in assay [8], in assay [9], in assay [10], in assay [11] and in [12] was “inactive” throughout. In addition, in assay [14], the Potency result was “inactive”.
`CCCCC[C@H](O)/C=C/[C@H]1[C@H](O)CC(=O)[C@@H]1C/C=C\CCCC(=O)O`: the Potency result in [1], in assay [2], in assay [3], in [4], in assay [5] and in assay [6] was “inactive” each time. Further, the Potency entry in assay [7], in assay [9], in assay [10], in assay [11], in assay [12] and in assay [13] was “inactive” in each case. In addition, the Potency entry in [14] is “inactive”. In addition, in [8], the Potency was 0.0266 µM (active). The result in assay [15] was inactive.
With `C=CCOC(=O)COCCC(C)C`, the Potency entry in assay [1], in [2], in assay [3], in [4], in assay [5] and in assay [6] was “inactive” throughout. For the same compound, the Potency entry in assay [7], in [8], in assay [9], in assay [11], in [12] and in assay [13] was “inactive” each time. The Potency entry in assay [14] was “inactive”. Also, the call in assay [15] was inactive.
With `CCN(CC)CCNC(=O)c1cc(Cl)c(N)cc1OC`, the Potency result in assay [1], in assay [2], in [3], in assay [4], in assay [5] and in assay [6] was “inactive” each time. In addition, the Potency result in [7], in assay [8], in assay [9], in [10], in assay [11] and in assay [12] was “inactive” in each case. Also, the Potency result in [13] was “inactive”.
As to `CCOC(=O)Oc1ccc(CCNC(=O)[C@H](CCSC)NC(C)=O)cc1OC(=O)OCC`, the Potency result in assay [1], in [2], in [3], in assay [4], in assay [5] and in [6] was “inactive” in each case. Also, the Potency entry in [7], in assay [8], in assay [9], in assay [11], in [12] and in [13] was “inactive” each time. Further, the Potency result in assay [14] was “inactive”. Moreover, the compound was called inactive in [15].
Regarding `O=C(O)CCC(=O)c1ccc(-c2ccccc2)cc1`, the Potency entry in assay [1], in assay [3], in assay [4], in assay [5], in assay [6] and in [7] was “inactive” each time. In addition, the Potency entry in assay [8], in assay [9], in assay [10], in assay [11], in assay [12] and in [13] was “inactive” each time. Further, the Potency result in [14] was “inactive”. Moreover, the Potency in [2] was 6.92 µM (active). In assay [15], the compound was classed as inactive.

For the origin of these results see PubChem BioAssay (Tox21).
